Most compounds without a hit are left out; they make up all but 17% or so of the library.
TDP1 cell noCPT: qHTS for Inhibitors of human tyrosyl-DNA phosphodiesterase 1 (TDP1): qHTS in cells in absence of CPT; Potency, µM (doses to about 46.2 µM), without a hit: top-dose activity change, negative = growth inhibition, usual class: inhibitors; DT40 Tdp1-/- hTDP1 cells, no CPT, ATP luminescence, 48 h; 420,000 compounds, 15% hits; also: % is scaled to controls: 0 for no effect and ±100 for the full control effect; nearly all actives have a fitted effect of over 55% in size
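No-CPT arm: Tdp1-/-;hTDP1 DT40 cells (400/well) plus compounds, incubated ≥48 hr at 37 °C. Readout CellTiter-Glo luminescence.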
TDP1 cell CPT: growth inhibition of DT40 Tdp1-/-;hTDP1 cells with camptothecin (screen for TDP1 inhibitors); chicken DT40 Tdp1-/-;hTDP1 cells + 20 nM CPT, ATP luminescence, 48 h; Potency, µM (highest dose often 46.2 µM), inactives show top-dose activity change, negative = growth inhibition, most hits filed as inhibitors; 420,000 compounds, 12% hits; AID 686979; also: % is scaled to controls: 0 for no effect and ±100 for the full control effect; nearly all actives have a fitted effect of over 55% in size
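Cell growth measured by CellTiter-Glo luminescence after a minimum 48 h, 37 C compound exposure with 20 nM CPT in Tdp1-knockout DT40 cells stably expressing hTDP1, seeded 400/well; qHTS titration format.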
ClpP mod: qHTS Assay for Activators of ClpP; AID 651965, 2013; Potency, µM (highest dose often 57.5 µM), without a hit: top-dose activity change, negative = active; 340,000 compounds, 1.9% hits; ATP-dependent Clp protease proteolytic subunit (Bacillus subtilis (strain 168)), P80244; purified B. subtilis ClpP, FRET peptide cleavage, 20 min; active = well fitted falling curve with a large enough effect; inconclusive = small, poorly fitted or top-dose-only effect; inactive = no such curve, though single readings can be large or run the other way; also: the source files actives as falling curves though it sought activators and does not explain the sign; nearly all actives have a fitted effect of over 65% in size
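FRET quenching reversal measured ClpP activation: 10 microg/mL B. subtilis ClpP at pH 8 with the FRET-FV decapeptide, read at 430 nm after 320 nm excitation. The 20-min minus 0-min signal was scaled between DMSO/no-enzyme wells and ADEP (5.8 microM final).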
TDP1 block: blocks human tyrosyl-DNA phosphodiesterase 1 | 350,000 compounds, 0.28% hits | AID 485290 | recombinant TDP1, AlphaScreen DNA substrate cleavage | Potency, µM (highest dose often 130 µM), without a hit: at the top dose activity change, negative = inhibition, actives largely listed as inhibitors; also: % is scaled to controls: 0 for no effect and ±100 for the full control effect; nearly all actives have a fitted effect of over 40% in size
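Recombinant human Tdp1 (E. coli-expressed, 1 nM final) preincubated with compounds 15 min at room temperature, then 5'-biotin/3'-phosphotyrosine-FITC DNA substrate (15 nM final) added for 5 min. AlphaScreen beads (10 ug/ml final) added 10 min; cleavage lowers signal.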
* = called active by the depositor; ? = inconclusive; nt = no result given; [ ] = another dose, or the depositor's remark. Unless noted, calls follow the shape of the dose curve; as a rule, active = well fitted curve in the direction sought with a large enough effect; inconclusive = small, poorly fitted or top-dose-only effect, or another doubt; inactive = no such curve, though single readings can be large; an effect the other way counts as inactive or inconclusive. Potency is read from the fitted curve at half-maximal effect.

SMILES	TDP1 cell noCPT	TDP1 cell CPT	ClpP mod	TDP1 block
CC(CNC(=O)c1cc(COc2c(F)cccc2F)on1)Oc1cccnc1 (centres undefined)	15µM*	21µM*	0%	6%
C#CCOc1ccc(/C=C2/C(=O)ON=C2C)cc1Br	26µM*	23µM*	nt	nt
COc1cc(CN2CCNC(=O)C2CC(=O)N2CCCN(C(C)=O)CC2)cc(OC)c1 (centres undefined)	7%	5%	16µM*	3%
CN(C(=O)c1ccc(Oc2ccc([N+](=O)[O-])cc2)cc1)C1CCCCC1	23µM*	?	-3%	nt
C=CCn1c(=O)[nH]c2cc(C(=O)N3CC=C(c4ccccc4)CC3)ccc2c1=O	26µM*	?	nt	3%
COc1ccc(S(=O)(=O)NCCc2ccc(F)cc2)cc1	-11%	-10%	-2%	7%
COc1cccc(Cn2c(=O)c(-c3cccc(C#N)c3)nc3cnc(N4CCOCC4)nc32)c1	1%	-6%	nt	nt
CCOC(=O)c1sc(NC(=O)CSc2n[nH]c(-c3ccccc3)n2)c(C#N)c1C	?	12µM*	125%	9%
Cc1cccc(N2CCN(C(=O)Cn3c(=O)c4cccn4c4ccc(F)cc43)CC2C)c1 (centres undefined)	18µM*	18µM*	-2%	1%
CCN1C(=O)/C(=C2/Sc3ccccc3N2CC)S/C1=N\c1ncn[nH]1	23µM*	?	0%	0%
CS(=O)(=O)Nc1cccc(-c2cc(NCc3ccccc3)ncn2)c1	3%	7%	nt	nt
COc1ccc(NC(=O)CN2C(=O)CSc3ccc(S(=O)(=O)N(C)C)cc32)cc1OC	-17%	-14%	0%	0%
CC(OC(=O)c1cc(S(=O)(=O)N2CCOCC2)ccc1F)C(=O)NCC1CCCCC1 (centres undefined)	?	-11%	0%	1%
O=C(Cc1ccc(Cl)cc1)Nc1ccccc1N1CCOCC1	16µM*	?	-2%	0%
CC(C)(CNC(=O)c1ccc(NS(=O)(=O)c2ccc(F)cc2)cc1)N1CCOCC1	3%	7%	-2%	2%
[O-][n+]1onc2c1CCc1c-2nn(-c2ccccc2Cl)[n+]1[O-]	15µM*	13µM*	1%	2%
CSc1ncc(Cl)c(C(=O)N(Cc2ccccc2Cl)C2CCS(=O)(=O)C2)n1 (centres undefined)	-11%	-4%	1%	1%
CCOC(=O)c1cnc2c(ccc3ccccc32)c1Nc1ccc(OC)c(OC)c1	4.6µM*	4.6µM*	-3%	nt
Cc1ccc2c(c1)N(C(=O)c1ccco1)C(C)(C)c1ssc(=S)c1-2	?	-28%	1%	14%
CC1(C2CCN(Cc3c[nH]c4ccccc34)CC2)NC(=O)N(CCN2CCOCC2)C1=O (centres undefined)	-24%	5%	nt	nt
Cc1nc(NCCc2ccccc2)c2oc3ccccc3c2n1	9.2µM*	8.2µM*	-11%	0%
O=c1[nH]c2cc3ccccc3cc2nc1-c1nnnn1C1CCCC1	3.7µM*	5.2µM*	1%	nt
Cc1sc2ncnc(N3CCC(C(=O)Nc4ccc(OC(F)F)c(Cl)c4)CC3)c2c1C	?	?	-7%	-1%
CC1CN(C(=O)c2cc(S(=O)(=O)N3CCCC3)c(Cl)cc2Cl)CC(C)O1 (centres undefined)	18µM*	13µM*	0%	6%
Cc1cc(C)cc(NC(=O)CN2CCN(CCN=CC3=C(O)CC(c4ccc(Cl)cc4)CC3=O)CC2)c1 (centres undefined)	6%	-12%	1%	8%
SMILES	TDP1 cell noCPT	TDP1 cell CPT	ClpP mod	TDP1 block
CC(C)c1ccc(C2=CC(c3cccc(Cl)c3)n3ncnc3N2)cc1 (centres undefined)	23µM*	?	4%	6%
Cc1cccc(Nc2nc(-c3ccccc3)c3cc(C)ccc3n2)c1	?	?	-2%	-9%[12.3 µM]
O=C(OCc1ccccc1)c1ccc(NCc2cc(O)ccc2O)cc1	3.7µM*	4.6µM*	-4%	nt
CCNC(=O)C1CCCN(C(=O)c2ccc3ccccc3c2)CC1 (centres undefined)	-8%	-11%	-4%	nt
Cc1ccc(OCCCCN2CCC(C)CC2)c(Br)c1	?	23µM*	-1%	3%
CCCCNc1c(-c2cccc(SC(C)CC)c2)nc2ccc(Cl)cn12 (centres undefined)	15µM*	16µM*	-5%	-10%
Oc1c(Cl)cc(Cl)cc1/C=C/c1ccc2cccc(O)c2n1	?	?	nt	9%
Cc1cc(C)nc(SC2=CS(=O)(=O)c3ccccc32)n1	18µM*	?	2%	2%
COCCNC(=O)C1(C)CCCN(C(=O)Cc2ccc3ccccc3c2)C1 (centres undefined)	?	?	-1%	nt
O=C(Cc1ccccc1)NCCc1c[nH]c2ccccc12	0%	-22%	-1%	2%
O=C(N/N=C/c1ccc(Cl)c([N+](=O)[O-])c1)c1cc(-c2ccccc2)nc2ccccc12	7.3µM*	6.5µM*	-4%	0%
N=c1c(C(=O)NCCc2ccccc2)cc2c(=O)n3ccccc3nc2n1CC1CCCO1 (centres undefined)	?	?	4%	3%
NC(c1csc(Nc2ccc(C(=O)c3ccccc3)cc2)n1)c1ccccc1Cl (centres undefined)	?	21µM*	-14%	nt
O=[N+]([O-])c1c(Nc2ccccc2O)cc(N2CCOCC2)c2nonc12	15µM*	16µM*	1%	nt
CCCCCCc1c(C)c2c(cc(C)c3c(C)c(C)oc32)oc1=O	-8%	?	-9%	-1%
Cc1ccc(NC(=O)COc2ccc(N(C)C(=O)C(C)(C)C)cc2)cc1S(=O)(=O)N1CCCCC1	2.3µM*	8.2µM*	-1%	2%
O=C(NCCc1ccccc1)C1CCN(c2nc3ccccc3nc2C(F)(F)F)CC1	?	?	-4%	-11%
Cc1c(C(=O)N2CCC(C(=O)Nc3ccc(F)c(Cl)c3)CC2)sc2nc[nH]c(=O)c12	-29%	-29%	1%	0%
O=S(=O)(c1ccc(=S)[nH]c1)N1CCCC1	?	?	0%	0%
CCS(=O)(=O)N1Cc2ccccc2CC1C(=O)Nc1ccc(F)cc1 (centres undefined)	-3%	-3%	1%	-4%
OC(COc1ccc2cc(Br)ccc2c1)CN1CCOCC1 (centres undefined)	?	18µM*	-2%	2%[56.1 µM]
Cc1ccc(NC(=S)N(CCCN(C)C)Cc2cc3cc4c(cc3[nH]c2=O)OCO4)cc1	-5%	2%	nt	0%
O=C(C=Cc1ccco1)c1cc(Cl)ccc1O	?	?	-4%	nt
COc1ccccc1CNC(=O)CC(c1ccc(F)cc1)N1Cc2ccccc2C1=O (centres undefined)	23µM*	?	-11%	0%
COc1cc(C2c3c(oc4ccccc4c3=O)C(=O)N2Cc2ccco2)ccc1O (centres undefined)	-28%	-5%	-2%	4%
